Screening data: PubChem BioAssay, National Center for Advancing Translational Sciences (NCATS)
D1 agonist – Allosteric Agonists of the Human D1 Dopamine Receptor: qHTS; D(1A) dopamine receptor (Homo sapiens), P21728; HEK293 T-REx D1 cells, calcium flux, agonist mode; activation, % at 2 µM; 1% of 360,000 active; note: 0% is about no effect
Target sequence (P21728 whole entry, looked up): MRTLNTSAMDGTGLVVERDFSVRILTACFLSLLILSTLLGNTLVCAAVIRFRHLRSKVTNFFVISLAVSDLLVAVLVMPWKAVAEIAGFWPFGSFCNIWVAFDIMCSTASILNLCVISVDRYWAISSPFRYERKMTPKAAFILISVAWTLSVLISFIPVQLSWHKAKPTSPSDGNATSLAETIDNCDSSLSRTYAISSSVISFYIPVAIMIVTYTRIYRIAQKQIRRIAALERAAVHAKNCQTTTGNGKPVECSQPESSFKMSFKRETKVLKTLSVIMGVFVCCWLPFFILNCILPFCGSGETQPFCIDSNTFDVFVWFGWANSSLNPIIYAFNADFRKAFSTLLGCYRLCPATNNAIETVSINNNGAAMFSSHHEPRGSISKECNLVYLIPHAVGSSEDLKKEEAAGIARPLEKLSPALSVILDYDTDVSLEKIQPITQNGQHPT
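Tetracycline-induced HEK293 TREx D1 cells, force-coupled to calcium signalling, were dye-loaded with a no-wash calcium kit. Compound was pin-added after a 10 s baseline. Fluorescence was read kinetically at 1 cycle/s for 180 s, with calcium rises flagged as agonism.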
TRHR ag – qHTS for Small Molecule Agonists and Allosteric Enhancers of Human TRH Receptor: Primary Screen for Agonists | Thyrotropin-releasing hormone receptor (Homo sapiens), P34981 | TRHR cells, calcium flux fluo-8, FDSS agonist mode | activation, % at 2 µM | 0.18% of 360,000 active; note: 0% is about no effect
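Fluo-8-loaded TRHR cells; 10 s baseline, compound added, kinetic Ca2+ fluorescence read 1/s, agonist mode.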
TRHR enhancer – qHTS for Small Molecule Agonists and Allosteric Enhancers of Human TRH Receptor: Primary Screen for Enhancers. TRHR cells, fluo-8 calcium fluorescence, EC20 TRH enhancement. enhancement, % at 2 µM. 0.66% of 360,000 active. AID 493056, 2011; in the data active = enhancement above about 30%; note: 0% is about no effect
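TRHR-expressing cells loaded with fluo-8 calcium dye were read kinetically (ex 480/em 530) during compound addition, then stimulated with an EC20 of TRH (10 nM final). Enhancement of the Gq-mediated intracellular calcium response was scored.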
D1 antag – Antagonist of Human D 1 Dopamine Receptor: qHTS; D(1A) dopamine receptor (Homo sapiens), P21728; HEK293 TREx D1 cells, calcium flux, dopamine EC80; hits give low values; activity change, negative = inhibition, % at 10 µM; 3.2% of 360,000 active; in the data active = activity change below about -30%; note: % is set by controls: 0 for no effect and ±100 for the full control effect
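Compound effects on dopamine-evoked calcium signalling were measured in tetracycline-induced HEK293 Trex D1 cells. Dopamine at EC80 followed a 180 s compound pre-read, and fluorescence was tracked kinetically for 180 s more.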
D1 potentiator – Potentiators of Human D1 Dopamine Receptor: qHTS; D(1A) dopamine receptor (Homo sapiens), P21728; HEK293 TREx D1 cells, calcium flux, dopamine EC20 potentiation; potentiation, % at 10 µM; 0.036% of 360,000 active; AID 504651, 2011; in the data active = potentiation above about 30%; note: 0% is about no effect
The depositor's hits bear a star; x = no result shown; ! = a repeat was not active. Compounds with a hit are over-represented: about 4.7% of the library has one in this group of screens. Cut-off read from the data, not from the text of the source, unless noted: active = activation above about 30%; inactive = the rest.

SMILES	D1 agonist	TRHR ag	TRHR enhancer	D1 antag	D1 potentiator
CCOC(=O)CSC1=NC(=O)/C(=C\c2ccc(Cl)cc2)S1	100*	0	1	0	-3
COc1cc(NC(=O)CSc2ncc3c(n2)-c2ccc(Cl)cc2N(Cc2ccccc2)S3(=O)=O)cc(OC)c1	2	-1	1	5	2
COC(=O)C1(c2ccccc2)NC(c2ccc(O)cc2)C2C(=O)N(c3ccc4c(c3)OCO4)C(=O)C21 (configuration not stated)	0	0	-1	-56*	-5
C=C(C)CSc1nc2sc3c(c2c(=O)n1-c1ccccc1)CC(C(C)C)OC3 (configuration not stated)	0	0	1	0	0
CCCC(=O)Nc1cccc(Oc2ccc3c(c2)C(=O)NC3=O)c1	-1	-1	35*	13	-16
Cc1nnc(N2C(=O)C(O)=C(C(=O)c3ccco3)C2c2ccc(F)cc2)s1 (configuration not stated)	36*	21	11	10	0
CC(C)(C)OC(=O)N1CCC(c2c(C(=O)NCc3ccccn3)cnn2-c2ccccc2)CC1	1	-1	-16	-2	-1
O=C(Nc1ccc(F)c(Cl)c1)Nc1ccc(Cl)cn1	0	1	5	5	-1
Cc1ccc(-c2noc(-c3ccoc3C)n2)cc1	104*	-1	0	-8	7
COc1ccc(S(=O)(=O)Cc2ccc(C(=O)NCCc3ccc(S(N)(=O)=O)cc3)o2)cc1	2	1	-2	-35*	1
COc1cccc(-c2c(C(=O)N/N=C/c3ccsc3)nnn2-c2nonc2N)c1	163*	0	2	29	15
C[C@@H](CN1CCC(Cc2ccccc2)CC1)[C@@H](O)c1ccc(O)cc1	7	1	-2	-33*	-6
Cc1cc(C(=O)NCc2ccccc2Cl)n(-c2ccccc2)n1	1	0	-5	-38*	-3
N#CC(C#N)=C1C=C2C=C(N3CCOCC3)CCC2CC1 (configuration not stated)	522*	231*	-20	10	17
Cc1cccc(C(=O)NC(=S)NNC(=O)c2ccc(Cl)cc2)c1	172*	29	4	34	24
O=C(CSc1nc2c(c(=O)[nH]1)CCC2)Nc1ccccc1F	0	0	-2	-17	-2
CC(=O)c1ccc(NC(=O)Nc2ccc([N+](=O)[O-])cc2)cc1	21	2	-1	-36*	-3
CCOc1cc(N2CCOCC2)c(OCC)cc1NC(=O)COC(=O)CCOc1cc(C)ccc1C	0	0	4	4	1
COc1cc(C(=O)Nc2ccc(S(=O)(=O)Nc3cc(C)on3)cc2)cc(OC)c1OC	0	0	9	-79*	-2
CN(C(=O)COC(=O)c1ccc([N+](=O)[O-])cc1)c1ccccc1	0	0	-2	-8	-1
COc1cc(/C=N/N2C(=O)CSC2=S)ccc1O	15	6	1	2	-1
CN(C)S(=O)(=O)n1cc(/C=C(\NC(=O)c2ccccc2F)C(=O)NCCCn2ccnc2)c2ccccc21	3	1	-14	-38*!	11
Cc1ccc(C)c(CNC(=O)c2ccc3c(c2)nc2n3CCC(C)C2)c1 (configuration not stated)	2	-1	5	-26	-2
COc1ccc2cc(CN(CC3CCCO3)C(=O)Nc3ccccc3OC)c(=O)[nH]c2c1 (configuration not stated)	1	-1	-2	-21	-7
Nc1ccc(Oc2ccc3nc(-c4ccccc4)c(-c4ccccc4)nc3c2)cc1	1	0	15	2	3
SMILES	D1 agonist	TRHR ag	TRHR enhancer	D1 antag	D1 potentiator
NC(=O)CS(=O)(=O)c1nc2ccccc2n1Cc1ccccn1	1	0	-1	-38*	-3
CS(=O)(=O)/C(C#N)=C/c1cccn1S(=O)(=O)c1ccccc1	3	0	0	-16	-4
Cn1nnc2c(NCc3ccccc3Cl)ncnc21	4	0	16	x	0
COc1ccc(C(=O)Nc2cccc(-c3cn4ccsc4n3)c2)c(OC)c1	0	0	5	-17	-3
Cc1ccc(CC(=O)Nc2ccc(F)c([N+](=O)[O-])c2)cc1C	9	1	-1	-35*	-4
CC(C)CC(C(=O)NCC1CCN(Cc2ccc(F)cc2)CC1)N1Cc2ccccc2C1=O (configuration not stated)	2	0	-8	9	-3
Cc1ccc(C)c(N2CCN(C(=O)C(Cc3ccccc3)n3cccc3)CC2)c1 (configuration not stated)	6	0	-3	-53*	x
Cc1ccc(C2(C)NC(=O)N(CC(=O)Nc3ccccc3N3CCCCC3)C2=O)cc1 (configuration not stated)	13	0	1	35	5
Cc1ccc(SC(C)C(=O)N2CCCC2)cc1 (configuration not stated)	0	0	-5	-35*	-7
C=CCNC(=O)CC(=O)N/N=C/c1ccccc1F	2	0	32*	-4	8
COc1ccc(NC(=O)[C@@H](NC(=O)N2C[C@H]3C[C@@H](C2)c2cccc(=O)n2C3)C(C)C)cc1OC	1	1	3	2	2
Cc1ccccc1/C=C/C1=NCCN1	0	2	-5	-43*	-7
CCNc1nc(CN2CCCCC2)nc2scc(-c3ccccc3)c12	3	0	4	-38*	-8
NC(N)=NCCC[C@H](NC(=O)CNC(=O)c1ccccc1)C(=O)Nc1cc(C(F)(F)F)ccc1Cl	0	-2	1	-13	7
Cc1cccc(CCN2C(Nc3ccccc3)=NC[C@@H]2C)c1	5	10	-1	17	3
CC1=CC(C)(C)N=C(Nc2ccc(C)cc2)S1	4	1	-4	-33*	-12
Cc1ccc(Cl)c2sc(NC(=O)CS(=O)(=O)c3ccc(Cl)cc3)nc12	-2	0	9	x	1
O=C(O)c1ccc(N=NNc2cccc([N+](=O)[O-])c2)cc1	1	0	2	12	-1
O=C(NNS(=O)(=O)c1ccc(F)cc1)c1sccc1-n1cccc1	3	0	7	10	3
CSc1ccc(CCNC(=O)c2cc3cc4cc(C)ccc4nc3s2)cc1	5	0	1	10	-4
COc1cccc(OCCn2cc(C(=O)c3ccco3)c3ccccc32)c1	50*	-1	-1	-1	-7
